Data as given in PubChem BioAssay AID686978 (National Center for Advancing Translational Sciences (NCATS), 2013).
In all, about 420,000 compounds went through this assay and about 64,000 (15%) were called active. About 27% were inconclusive and are not listed. Calls follow the shape of the dose curve; as a rule, active = well fitted inhibition curve with a large enough effect; inconclusive = small, poorly fitted or top-dose-only effect; inactive = flat fitted curve, though single readings scatter. A selection follows. Entries that show only a call come without a potency.

test: qHTS for Inhibitors of human tyrosyl-DNA phosphodiesterase 1 (TDP1): qHTS in cells in absence of CPT; conditions: DT40 Tdp1-/- hTDP1 cells, no CPT, ATP luminescence, 48 h; activity change, negative = growth inhibition: at 46.2 µM (top of the series); also: nearly all actives have a fitted effect of over 55% in size
In short: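 Seeded 400 DT40-hTDP1 cells/well (vehicle DMSO, no 20 nM CPT); pinned compounds; ≥48 hr at 37 °C; CellTiter-Glo luminescence as viability measure.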
Potency is read from the fitted curve at half-maximal effect.

SMILES	Potency
Cc1cccc(NC(=O)c2ccc([N+](=O)[O-])o2)c1	9.2 µM (active)
C=CCOc1cccc(C2C(C(=O)c3ccc(C)o3)=C(O)C(=O)N2CCCn2ccnc2)c1 (stereo not given)	inactive
O=C(CSc1nc2cc3c(cc2c(=O)n1CCC1=CCCCC1)OCO3)NCc1ccco1	inactive
COC(=O)COc1ccc2c(c1C)O/C(=C\c1ccco1)C2=O	inactive
CCOC(=O)c1c(C)c(C(=O)NCCc2ccc(S(N)(=O)=O)cc2)c(C)n1CC	inactive
CSc1ccc(CNC(=O)C2(C)CCCN2C)cc1 (stereo not given)	inactive
Cn1c(CNC(=O)c2ccco2)nnc1SCC(=O)N1CCN(c2ccccc2)CC1	inactive
Cc1ccc(Oc2cc(NC(=O)CCCn3nc(C)c([N+](=O)[O-])c3C)cc([N+](=O)[O-])c2)cc1	18.4 µM (active)
O=C1c2ccccc2S(=O)(=O)c2cc(N3CCN(c4ccccn4)CC3)ccc21	inactive
CCc1nonc1NC(=O)c1oc2ccc(Cl)cc2c1C	inactive
COc1cccc(-n2c(=S)[nH]c3c(oc4ccccc43)c2=O)c1	inactive
CSc1n[nH]c(=S)n1N	inactive
Cc1cccc(NC(=S)NC(=O)c2ccc(Br)o2)c1	inactive
O=C(COC(=O)Cn1[nH]c(=O)c2ccccc2c1=O)Nc1ncc(Cl)cc1Cl	inactive
CC1CCN(S(=O)(=O)c2ccc(S(=O)(=O)NCc3ccco3)cc2)CC1	inactive
CCN(Cc1ccccc1)S(=O)(=O)c1cc(C(=O)O)ccc1OC	inactive
OC[C@@H]1CN(Cc2cccs2)C[C@H](n2cnc3c(Nc4ccccc4)ncnc32)O1	inactive
O=C(c1cccnc1NCc1ccccc1)N1CCOCC1	inactive
COc1ccccc1Cc1c(-c2ccc(Cl)cc2)nc2c3ccccc3ccn12	20.6 µM (active)
CN(C)c1ccc(CNC(=O)CN2C(=O)COc3ccc(S(=O)(=O)N4CCCC4)cc32)cc1	inactive
COc1ccc(-c2nc3cnccn3c2NC(C)(C)CC(C)(C)C)cc1O	18.4 µM (active)
CCOC(=O)c1sc(=NC(=O)c2ccc(Br)cc2)n(C)c1C	inactive
CCc1ccc(CN(C)C(=O)CCc2nnc(-c3ccc(-c4ccccc4)cc3)o2)nc1	11.6 µM (active)
Cc1cc([N+](=O)[O-])ccc1NC(=O)C1CCCO1 (stereo not given)	inactive
O=C(N/N=C/c1ccc(O)c2ccccc12)c1cccnc1	inactive
COc1cc(NS(=O)(=O)c2ccc(NC(C)=O)cc2)cc(OC)c1	8.2 µM (active)
Cn1c(SCc2c(F)cccc2Cl)nnc1-c1cnccn1	inactive
CN(C)c1ccc(C=Nc2ccc(/C=C/c3ccnc4ccccc34)cc2)cc1	17.8 µM (active)
O=C(Nc1ccc([N+](=O)[O-])cc1)C1(c2ccccc2)CCOCC1	inactive
CC(=O)Nc1ccc(-c2nc3ccccc3o2)cc1	inactive
